Bioassay records: PubChem, Broad Institute
HIV Env fusion: HIV envelope-mediated fusion inhibition; HeLa-JRFL Env/CEM21 cell fusion, luciferase; inhibition, % at 12.3 µM; 1.1% of 360,000 active; AID 651610;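 active = mean replicate inhibition score of at least 50 and every replicate individually at or above 50; inconclusive = only one of the two criteria met; inactive = mean below 50 and not all replicates reaching 50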;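 also: 0% = plate neutral controls and 100% = maraviroc near 300 nM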
MITF TRPM1 HTS: activators of MITF-driven TRPM1 promoter activity in SK-MEL-5 cells; SK-MEL-5 TRPM1-promoter luciferase, 24 h; % of positive control, neutral wells = 0; activation, % at 12.5 µM; 0.75% of 300,000 active;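 active = mean activation of at least 80% with every replicate also reaching 80%; inconclusive = mean reaches 80% but some replicate falls short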;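 also: 0% = neutral control wells and 100% = parthenolide positive control wells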
miR-122 sensor: miR-122 inhibition in Huh7 cells. Huh7 miR-122 Renilla luciferase sensor, 48 h; neutral wells = 0, positive control = 100. 0.3% of 340,000 active. activation (reporter increase), % at 12.5 µM;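 active = mean replicate activation score at least 90 and every replicate individually at or above 90; inconclusive = only one of the two criteria met; inactive = neither criterion met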;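 also: higher luciferase means less miR-122 activity so hits act as miR-122 inhibitors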
Wnt act: activators of Wnt/beta-catenin signaling | 1.2% of 300,000 active | AID 743398 | activation, % at 9.35 µM | Wnt/beta-catenin reporter cell assay, activator, plate reader; in the data active = activation above about 30%, passing the limit was not always enough; inconclusive = no clear call, values can overlap the other calls;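 also: 0% = neutral control wells and 100% = positive control wells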
esBAF inh: blocks esBAF chromatin remodeling in mouse ES cells | 2% of 350,000 active | reporter increase, % at 12.5 µM | Bmi1-luciferase knock-in reporter, 24 h; 100% = twice the neutral-well signal; in the data active = activation above about 40%; inconclusive = no clear call, values can overlap the other calls;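 also: 0% = median of the plate's neutral control wells and 100% = double that signal; a rise in the Bmi1 reporter signal indicates esBAF inhibition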
The depositor's hits bear a star; i = inactive; ? = inconclusive; . = no result shown; ! = not confirmed by another sample; [ ] = another dose, or the depositor's remark. An excerpt weighted towards active compounds, which were near 3.4% of everything screened.

SMILES	HIV Env fusion	MITF TRPM1 HTS	miR-122 sensor	Wnt act	esBAF inh
CCOC(=O)Cc1nc2ccccc2[nH]1	-78.3	-13.2	-7.2	.	10.0
CCOc1cc(-c2noc(N)c2C(=O)OC)cc(OCC)c1OCC	23.8	-3.1	5.5	.	-6.5
CCC(=O)N1CCCc2cc(S(=O)(=O)N3CCN(c4ncccn4)CC3)ccc21	9.9	-9.9	5.5	0.9	3.6
CCc1nc2n(n1)C(O)c1cc([N+](=O)[O-])ccc1S2 (configuration not stated)	4.7	.	.	41.7*	.
N#C/C(=N\Nc1ccccc1)C(=N)N1CCCCCC1	-33.6	55.8	.	42.5*	15.7
S=C(Nc1ccc2c(c1)OCO2)Nc1ccc2c(c1)OCO2	7.4	31.4	-1.9	5.2	50.6*
Cc1cc(C(=O)N2CCC(CO)(Cc3cccc(C(F)(F)F)c3)CC2)n[nH]1	7.4	-0.3	-3.0	-0.9	-2.4
Cc1ccc(-c2nc(-c3ccncc3)no2)cc1	-79.4	23.3	-3.4	33.2*	1.2
COc1ccc(N/C=C\C(=O)c2ccc3c(c2)OCO3)cc1	-262.5	52.8	-3.9	74.5*	.
COc1cccc(NC(=O)c2ccc(CN3CCN(c4ccccc4)CC3)cc2)c1	61.7*	.	0.4	.	4.3
Cc1ccc(S(=O)(=O)N2CCOCC2)cc1NC(=O)c1cc2c(s1)CCC2	-11.0	.	-14.6	.	8.6
O=C(Nc1ccccc1)C1=C[C@@H](c2ccc(C(F)(F)F)cc2)C[C@@H](OCCCCO)O1	-23.7	62.4	3.6	11.7	49.8*
CCC(=O)N(C)C[C@H]1Oc2cc(-c3ccc(F)cc3)ccc2S(=O)(=O)N([C@H](C)CO)C[C@H]1C	-17.3[16.7 µM]	.	-10.0[16.7 µM]	.	3.7
CN1/C(=C\C(=O)c2cccc([N+](=O)[O-])c2)Sc2ccccc21	-45.4	18.7	-5.7	20.9	74.7*
CO[C@@H]1CN(C)C(=O)c2ccc(NS(C)(=O)=O)cc2OC[C@@H](C)N(C(=O)C2CCCC2)C[C@@H]1C	8.8[16.7 µM]	.	.	.	.
O=C(COC(=O)C1CCN(S(=O)(=O)c2cccs2)CC1)NCc1ccccc1	4.4	-8.3	-3.1	8.5	1.5
CO[C@H]1CN(C)C(=O)c2cc(NC(=O)Nc3ccccc3)ccc2OC[C@H](C)N(C(=O)CN(C)C)C[C@@H]1C	.	.	-2.1[16.7 µM]	.	3.6
C[C@@H](NC(=O)C[C@H]1CC[C@H](NC(=O)Cc2ccccn2)[C@H](CO)O1)c1ccccc1	13.4[16.7 µM]	.	3.3[16.7 µM]	.	2.8
O=C(N[C@H]1CC[C@H](CCn2cc(C3(O)CCCC3)nn2)O[C@@H]1CO)C1CC1	47.3[16.7 µM]	.	.	.	-24.1
NS(=O)(=O)c1ccc(CCNC(=O)c2cccc3ccccc23)cc1	-2.8	-0.6	.	-1.9	-1.0
COC(CNC(=O)c1ccc2c3c(onc13)-c1ccccc1C2=O)OC	-134.8	.	-9.9	70.7*	.
NC(=O)c1ccccc1N/C=C/C(=O)c1ccccc1	-112.4	.	-3.7	48.4*	-12.9
CCC(=O)N[C@@H]1CC[C@H](CC(=O)NCc2ccc(OC)cc2)O[C@H]1CO	-7.9[16.7 µM]	.	.	.	-4.0
C[C@@H]1CN([C@@H](C)CO)C(=O)c2cccc(NC(=O)Nc3ccc4c(c3)OCO4)c2O[C@@H]1CN(C)S(=O)(=O)c1ccccc1	2.3[16.7 µM]	.	4.8[16.7 µM]	.	13.4
Cc1ccc(CNS(=O)(=O)c2ccc3c(c2)CCN3C(=O)C2CCC2)cc1	4.2	-7.9	-0.6	3.6	-5.4
SMILES	HIV Env fusion	MITF TRPM1 HTS	miR-122 sensor	Wnt act	esBAF inh
C#CCOc1ccc(/C=C2/C(=O)N(c3cccc(C(=O)O)c3)N=C2C)cc1OC	7.6	.	.	0.6	-8.9
COC(=O)[C@H]1[C@H](CO)[C@H]2Cn3c(ccc(/C=C/c4ccccc4)c3=O)[C@H]2N1CC1CCCCC1	.	.	2.2[16.7 µM]	.	7.5
C[C@H]1CN([C@@H](C)CO)C(=O)c2cc(-c3ccc(F)cc3)cnc2O[C@H]1CN(C)C(=O)c1ccccc1F	-12.7[16.7 µM]	.	1.8[16.7 µM]	.	3.4
C[C@@H]1CN([C@@H](C)CO)C(=O)c2cc(NC(=O)CCCN(C)C)ccc2O[C@@H](C)CCCCO[C@@H]1CN(C)S(C)(=O)=O	-0.4[16.7 µM]	.	5.2[16.7 µM]	.	0.8
CC(C)Cc1nnc(NC(=O)Nc2ccccc2)s1	-28.5	96.3*	-2.0	38.3*	53.3*
[O-]/[N+](=C\c1ccccc1)c1ccc(Br)cc1	-138.3	63.2	4.1	32.2*	74.6*
CCOC(=O)c1sc(NC(=O)Nc2ccccc2)cc1C	i	105.1*	.	?	.
O=C(NCC(=O)N1CCN(Cc2ccccc2)CC1)c1cccs1	.	45.9	-7.8	-2.3	49.0*
CCCCSc1nc(C(=O)O)cc(=O)[nH]1	8.5	-8.4	-2.1	38.4*	-0.8
CCN1C(=O)S/C(=C\c2ccc(N3CCOCC3)cc2C)C1=O	-164.6	66.4	-4.7	81.3*	55.4*
C[C@@H]1CN([C@H](C)CO)C(=O)c2cc(NC(=O)Cc3ccccc3)ccc2O[C@@H](C)CCCCO[C@H]1CN(C)Cc1ccc(C(F)(F)F)cc1	73.2*[16.7 µM]	.	-30.7[16.7 µM]	.	9.3
CC1CCN(C(=O)c2cc(-c3ccc4c(c3)OCO4)on2)CC1	-65.0	?	.	24.0	-8.4
CCc1c(C(=O)Nc2cc(C)cc(C)c2)[nH]c(C)c1C(C)=O	-47.5	.	120.9*	3.2	-3.9
C[C@H]1CCCCO[C@H](CN(C)C(=O)Nc2ccc(C(F)(F)F)cc2)[C@@H](C)CN([C@@H](C)CO)C(=O)c2cc(NC(=O)Cc3ccccc3)ccc2O1	65.8*[16.7 µM]	.	-13.6[16.7 µM]	.	4.8
O=C(Nc1ccc(Cl)cc1)c1ccc2nsnc2c1	-47.0	67.1	-1.5	-0.7	109.4*
COc1ccc(NC(=O)N(C)C[C@H]2Oc3c(NC(=O)c4ccncc4)cccc3C(=O)N([C@@H](C)CO)C[C@H]2C)cc1	-23.3[16.7 µM]	.	-2.7[16.7 µM]	.	-1.5
COc1ccccc1S(=O)(=O)N(C)C[C@H]1Oc2cc(C#CCC(C)C)ccc2S(=O)(=O)N([C@@H](C)CO)C[C@H]1C	55.0*[16.7 µM]	.	37.0[16.7 µM]	.	-1.1
O=C(Nc1cccc2nsnc12)c1cccs1	-76.2	61.7	3.8	8.8	46.8*!
CCOc1ccc(NC(C(=O)Nc2cccc(C(C)=O)c2)c2ccccc2)cc1 (configuration not stated)	-0.2	9.5	.	2.3	.
O=C(C[C@H]1CC[C@@H]2[C@H](COC[C@H](O)CN2C(=O)Nc2ccc(Cl)c(Cl)c2)O1)NC1CCC1	-11.2[16.7 µM]	.	-0.6[16.7 µM]	.	5.9
O=C(NC1CCC(O)CC1)c1ccc2c(c1)S(=O)(=O)N=C1CCCCCN12 (configuration not stated)	3.7	16.6	4.6	-1.2	46.4*
C[C@H](CO)N1C[C@H](C)[C@@H](CN(C)S(=O)(=O)c2cn(C)cn2)Oc2ncc(/C=C/c3ccccc3)cc2C1=O	19.4[16.7 µM]	.	-1.1[16.7 µM]	.	2.1
COc1ccccc1-c1cc2nc(NCCOc3ccccc3)ccn2n1	22.3	.	.	-0.4	3.9
O=C(Oc1cccc2cccnc12)c1cccc(-n2cnnn2)c1	-10.2	9.0	-3.0	76.7*	2.9
CCOC(=O)C1CCN(c2ccc(-c3cccs3)nn2)CC1	5.4	83.5*	.	38.0*	32.4
c1csc(-c2noc(COc3ccc4c(c3)CCCC4)n2)c1	-117.5	140.3*	-0.7	35.7*	39.6
